Reference: PubChem BioAssay (Tox21)
Records with an inconclusive call do not appear. Calls of active or inactive are those of the source. Unless noted, calls come from the whole dose curve; as a rule, active = well fitted curve in the direction sought with a large enough effect in the repeat runs; inconclusive = weak or mixed curves; inactive = no such curve, though single readings can be large; an effect the other way counts as inactive or inconclusive.

Tests used:
[1] = qHTS assay to identify small molecule agonists of the peroxisome proliferator-activated receptor delta (PPARd) signaling pathway - cell viability counter screen (AID 743211); note: nearly all actives have a fitted effect of over 55% in size
In short: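 Viability was measured as CellTiter-Glo luminescence (30 min, room temperature) in the same wells as the beta-lactamase readout. GeneBLAzer PPARd UAS-bla HEK293H cells received compound after 5 h plating and were incubated 17 h at 37 C.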

[2] = target: Peroxisome proliferator-activated receptor delta (Homo sapiens) (UniProt Q03181); test: qHTS assay to identify small molecule agonists of the peroxisome proliferator-activated receptor delta (PPARd) signaling pathway (AID 743212; calls by dose curve)
In short: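 HEK293H UAS-bla reporter cells, human PPARd system; compounds delivered in DMSO after 5 h plating, then at 37 C. Beta-lactamase FRET read, 2 h RT substrate step.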

[3] = qHTS assay to identify small molecule antagonists of the peroxisome proliferator-activated receptor delta (PPARd) signaling pathway - cell viability counter screen (AID 743213); note: nearly all actives have a fitted effect of over 50% in size
In short: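 Same-well viability: cells pre-incubated 5 h, dosed with compound plus 300 nM L165041, kept 17 h at 37 C, FRET substrate 2 h RT, then CellTiter-Glo 30 min RT and luminescence.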

[4] = target: Peroxisome proliferator-activated receptor delta (Homo sapiens) (UniProt Q03181); test: qHTS assay to identify small molecule antagonists of the peroxisome proliferator-activated receptor delta (PPARd) signaling pathway (AID 743215; active = well fitted inhibition curve with a large enough effect in the signal ratio in the repeat runs, not every such curve was filed as active; the % refers to the signal ratio;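 note: cells stimulated with agonist L165041 at 300 nM final during compound exposure; series mostly up to about 62 µM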)
In short: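 Read-out is beta-lactamase FRET fluorescence, measured 2 h after substrate addition at room temperature. Beforehand, UAS-bla HEK293H cells carrying the PPARd reporter were exposed to compounds with L165041 at 300 nM final for 17 h at 37 C.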

[5] = qHTS assay to identify small molecule agonists of the farnesoid-X-receptor (FXR) signaling pathway - cell viability counter screen (AID 743218); note: nearly all actives have a fitted effect of over 45% in size
In short: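 HEK 293T FXR-bla cells; 5 h pre-incubation, 16 h compound exposure at 37 C; LiveBLAzer substrate 2 h RT, then CellTiter-Glo 30 min RT, luminescence.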

[6] = qHTS assay to identify small molecule antagonists of the farnesoid-X-receptor (FXR) signaling pathway - cell viability counter screen (AID 743221; active = well fitted cell-killing curve with a large enough effect in the repeat runs, not every such curve was filed as active; note: nearly all actives have a fitted effect of over 50% in size)
In short: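 Cytotoxicity counter screen run in the FXR-bla reporter wells: HEK 293T cells exposed to compound with 50 uM (final) chenodeoxycholic acid for 16 h, 37 C, then viability measured by CellTiter-Glo luminescence after 30 min, room temperature.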

[7] = target: Vitamin D3 receptor (Homo sapiens) (UniProt P11473); test: qHTS assay to identify small molecule agonists of the vitamin D receptor (VDR) signaling pathway (AID 743222; calls by dose curve)
In short: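 VDR-bla cells, 2,000/well; 4 h preincubation 37C; cpd (DMSO) 16 h; LiveBLAzer B/G substrate 2 h RT; fluorescence intensity read.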

[8] = target: Vitamin D3 receptor (Homo sapiens) (UniProt P11473); test: qHTS assay to identify small molecule antagonists of the vitamin D receptor (VDR) signaling pathway (AID 743223; active = well fitted inhibition curve with a large enough effect in the signal ratio in the repeat runs, not every such curve was filed as active; the % refers to the signal ratio)
In short: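 Antagonist mode: compound added to VDR-bla cells alongside agonist 1alpha,25-dihydroxyvitamin D3 (3 nM final), incubation 16 h at 37C. Read-out is LiveBLAzer FRET fluorescence, 2 h at room temperature.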

[9] = target: Bile acid receptor (Homo sapiens) (UniProt Q96RI1); test: qHTS assay to identify small molecule antagonists of the farnesoid-X-receptor (FXR) signaling pathway (AID 743217; active = well fitted inhibition curve with a large enough effect in the signal ratio in the repeat runs, not every such curve was filed as active; the % refers to the signal ratio)
In short: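 HEK 293T FXR-UAS-bla, 5000 cells/well; compound + CDCA 50 uM final; 16 h, 37 °C; B/G FRET substrate 2 h RT; fluorescence.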

[10] = target: Bile acid receptor (Homo sapiens) (UniProt Q96RI1); test: qHTS assay to identify small molecule agonists of the farnesoid-X-receptor (FXR) signaling pathway (AID 743220; active = well fitted activation curve with a large enough effect in the signal ratio in the repeat runs, not every such curve was filed as active; the % refers to the signal ratio)
In short: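 Beta-lactamase reporter under UAS control in GeneBLAzer FXR HEK 293T cells (5000/well) measured with LiveBLAzer FRET substrate after 2 h at room temperature. Compound exposure lasted 16 h at 37C.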

Measured: Potency

Chain of Peroxisome proliferator-activated receptor delta (Homo sapiens) (Q03181 whole entry, looked up): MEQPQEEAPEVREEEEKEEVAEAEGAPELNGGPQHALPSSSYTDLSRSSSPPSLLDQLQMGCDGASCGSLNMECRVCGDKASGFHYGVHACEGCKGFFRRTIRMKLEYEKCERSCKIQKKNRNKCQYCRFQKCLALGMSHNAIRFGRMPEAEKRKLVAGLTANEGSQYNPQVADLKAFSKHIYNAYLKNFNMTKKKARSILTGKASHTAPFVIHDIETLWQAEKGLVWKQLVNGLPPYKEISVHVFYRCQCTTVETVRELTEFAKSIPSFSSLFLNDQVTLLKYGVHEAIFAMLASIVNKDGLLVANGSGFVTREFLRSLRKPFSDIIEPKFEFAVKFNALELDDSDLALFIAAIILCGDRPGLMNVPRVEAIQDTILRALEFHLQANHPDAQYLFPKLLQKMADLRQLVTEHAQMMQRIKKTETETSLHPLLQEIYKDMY
Chain of Bile acid receptor (Homo sapiens) (Q96RI1 whole entry, looked up): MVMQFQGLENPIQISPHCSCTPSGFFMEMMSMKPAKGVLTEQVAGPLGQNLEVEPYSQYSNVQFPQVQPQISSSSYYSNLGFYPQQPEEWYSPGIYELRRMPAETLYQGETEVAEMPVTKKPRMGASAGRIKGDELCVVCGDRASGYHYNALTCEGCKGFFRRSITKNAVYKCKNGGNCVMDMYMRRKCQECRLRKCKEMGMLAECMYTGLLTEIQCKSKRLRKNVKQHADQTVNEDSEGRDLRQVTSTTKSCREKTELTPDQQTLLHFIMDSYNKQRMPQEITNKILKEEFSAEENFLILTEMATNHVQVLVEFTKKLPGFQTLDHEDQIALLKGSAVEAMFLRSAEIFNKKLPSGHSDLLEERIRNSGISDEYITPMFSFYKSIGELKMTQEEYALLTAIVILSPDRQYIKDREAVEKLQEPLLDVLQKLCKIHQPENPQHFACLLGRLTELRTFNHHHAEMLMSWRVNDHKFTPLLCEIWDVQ
Chain of Vitamin D3 receptor (Homo sapiens) (P11473 whole entry, looked up): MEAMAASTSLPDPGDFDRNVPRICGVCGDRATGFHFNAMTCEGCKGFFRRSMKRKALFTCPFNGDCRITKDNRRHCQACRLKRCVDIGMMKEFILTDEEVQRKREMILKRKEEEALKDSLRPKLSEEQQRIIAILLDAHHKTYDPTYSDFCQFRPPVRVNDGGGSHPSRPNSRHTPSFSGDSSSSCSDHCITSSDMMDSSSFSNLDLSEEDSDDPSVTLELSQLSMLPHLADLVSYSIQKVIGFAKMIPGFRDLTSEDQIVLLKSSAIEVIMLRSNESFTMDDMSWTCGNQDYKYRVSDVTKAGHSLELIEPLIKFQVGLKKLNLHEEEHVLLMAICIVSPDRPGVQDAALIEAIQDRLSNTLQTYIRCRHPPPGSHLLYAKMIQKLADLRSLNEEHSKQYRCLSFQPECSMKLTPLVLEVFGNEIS

Nc1cc(-c2ccncc2)c[nH]c1=O
inactive: [1] | [2] | [3] | [4] | [5] | [6]

NS(=O)(=O)c1cc2c(cc1Cl)NC=NS2(=O)=O
not listed: [9] | [10]
inactive: all other assays above

CCCCCCCCCCC=CC1CC(=O)OC1=O (stereo not given)
not listed: [4] | [8]
inactive: all other assays above

O=C(O)c1cc(-c2ccccc2)nc2ccccc12
not listed: [3] | [7]
inactive: all other assays above

CCCCCCCCCCCCOCC1CO1 (stereo not given)
not listed: [5] | [8]
inactive: all other assays above

CCOC(=O)[C@H](CCc1ccccc1)N[C@@H](C)C(=O)N1Cc2ccccc2C[C@H]1C(=O)O
not listed: [5] | [8]
inactive: all other assays above

C=CC(=O)OCCCCCCCC(C)C
not listed: [7] | [8]
inactive: all other assays above

CCCCC(CC)COC(C)=O (stereo not given)
inactive: [1] | [2] | [3] | [4] | [5] | [6]

CCCCOCCO
not listed: [3] | [8]
inactive: all other assays above

O=C1O[C@H](CO)[C@@H](O)[C@H](O)[C@H]1O
not listed: [5] | [7]
inactive: all other assays above

O=C(Cl)c1c(Cl)c(Cl)c(C(=O)Cl)c(Cl)c1Cl
not listed: [7] | [8]
inactive: all other assays above

CC(C)(C)C(=O)C1C(=O)c2ccccc2C1=O
not listed: [9]
inactive: all other assays above

CC(=O)[C@@]1(O)CC[C@H]2[C@@H]3CCC4=CC(=O)CC[C@]4(C)[C@H]3CC[C@@]21C
inactive: [1] | [2] | [3] | [6]

OCCOCCOCCOCCO
inactive: [1] | [2] | [3] | [4] | [5] | [6]

O=[N+]([O-])C(CO)(CO)CO
inactive: [1] | [2] | [4] | [6] | [7] | [8]

Nc1nc2ncc(CNc3ccc(C(=O)N[C@@H](CCC(=O)O)C(=O)O)cc3)nc2c(=O)[nH]1
inactive: [1] | [2] | [4] | [6] | [7]

O=[N+]([O-])c1cccc(Cl)c1
not listed: [3] | [9] | [10]
inactive: all other assays above

C[C@@H](O)[C@H]1C(=O)N2C(C(=O)O)=C(S[C@@H]3CN[C@H](C(=O)N(C)C)C3)[C@H](C)[C@H]12
inactive: [1] | [3] | [5] | [6] | [7] | [8]

NCc1cccc(CN)c1
not listed: [3] | [5] | [8]
inactive: all other assays above

Cc1ccc(N)c(S(=O)(=O)O)c1
not listed: [1] | [8]
inactive: all other assays above

CS(=O)(=O)Nc1ccc([N+](=O)[O-])cc1Oc1ccccc1
inactive: [1] | [6] | [7]

Nc1c(S(=O)(=O)O)cc(Br)c2c1C(=O)c1ccccc1C2=O
inactive: [1] | [3] | [6] | [8]

C/C=C(C)/C=C/C=C(C)C
inactive: [1] | [3] | [6] | [8]

CC(C)Cc1ccccc1
inactive: [1] | [2] | [4] | [5] | [6]

NC(=O)/N=N/C(N)=O
not listed: [1] | [7] | [8]
inactive: all other assays above
